# Assay results as given in published antibiotic growth screens (doi:10.1016/j.cell.2020.01.021).
# The full ranking holds about 2,300 compounds; the median of “relative growth” is about 1, and the lowest 2% start at about 0.046. Not all results are given here.
# Tested on: E. coli BW25113
# Assay: relative growth (fraction of control); higher = less inhibition
# Conditions: 50 µM
row,Structure (SMILES),relative growth
1,COCCc1ccc(OCC(O)CNC(C)C)cc1.O=C(O)C(O)C(O)C(=O)O (stereo unspecified),1.17
2,COC1C(O)C(O)C(O)C(O)C1O (stereo unspecified),0.97
3,COc1cccc2c1C(=O)c1c(O)c3c(c(O)c1C2=O)CC(O)(C(=O)CO)CC3OC1CC(N)C(O)C(C)O1 (stereo unspecified),1.02
4,Cn1c(=O)c2[nH]cnc2n(C)c1=O,1.07
5,CN1CCC(=C2c3ccccc3Sc3ccccc32)CC1.O=C(O)C=CC(=O)O,0.967
6,CC[N+](CC)(CC(=O)Nc1c(C)cccc1C)Cc1ccccc1.O=C([O-])c1ccccc1,1.01
7,O=c1[nH]cc(F)c(=O)[nH]1,0.475
8,COc1ccc(CC2c3cc(OC)c(OC)cc3CC[N+]2(C)CCC(=O)OCCCCCOC(=O)CC[N+]2(C)CCc3cc(OC)c(OC)cc3C2Cc2ccc(OC)c(OC)c2)cc1OC.O=S(=O)([O-])c1ccccc1.O=S(=O)([O-])c1ccccc1 (stereo unspecified),0.995
9,CCN(CC)CCOc1ccc(C(=C(Cl)c2ccccc2)c2ccccc2)cc1.O=C(O)CC(O)(CC(=O)O)C(=O)O,0.86
10,CCOC(=O)Nc1ccc(NCc2ccc(F)cc2)nc1N.O=C(O)C=CC(=O)O,0.989
11,Cc1cc2nc3c(=O)[nH]c(=O)nc-3n(CC(O)C(O)C(O)COP(=O)([O-])O)c2cc1C.[Na+] (stereo unspecified),0.981
12,CCC(C)C1OC2(CCC1C)CC1CC(CC=C(C)C(OC3CC(OC)C(OC4CC(OC)C(O)C(C)O4)C(C)O3)C(C)C=CC=C3COC4C(O)C(C)=CC(C(=O)O1)C34O)O2 (stereo unspecified),0.874
13,CN(C)CCOC(c1ccccc1)c1ccccc1.Cn1c(=O)c2[nH]c(Cl)nc2n(C)c1=O,0.0491
14,Cn1c(=O)cc(N2CCCC(N)C2)n(Cc2ccccc2C#N)c1=O.O=C(O)c1ccccc1 (stereo unspecified),1.05
15,O.OCC(O)C(O)C(OC1OC(CO)C(O)C(O)C1O)C(O)CO (stereo unspecified),0.993
16,CC12CCC3c4ccc(O)cc4CCC3C1CC(O)C2O (stereo unspecified),1.07
17,CC(CN(C)C)CN1c2ccccc2Sc2ccccc21.O=C(O)C(O)C(O)C(=O)O (stereo unspecified),0.971
18,CC(=O)NCC(=O)O.CC(=O)NCC(=O)O.N=C(N)c1ccc(N=NNc2ccc(C(=N)N)cc2)cc1,1.01
19,CCOCC(O)COc1ccc(NC(=O)CC[S+](C)C)cc1.Cc1ccc(S(=O)(=O)[O-])cc1 (stereo unspecified),1.09
20,O=C(O)CC(O)(CC(=O)O)C(=O)O,1.02
21,CN(CCOc1ccc(CC2SC(=O)NC2=O)cc1)c1ccccn1.O=C(O)C=CC(=O)O (stereo unspecified),0.921

row,Structure (SMILES),relative growth
1,CC(C)C(=O)Oc1ccc(CO)cc1C(CCN(C(C)C)C(C)C)c1ccccc1.O=C(O)C=CC(=O)O (stereo unspecified),0.804
2,C[n+]1cc2c3c(ccc2c2ccc4cc5c(cc4c21)OCO5)OCO3.[Cl-],0.639
3,CC(CCC(=O)O)C1CCC2C3C(O)CC4CC(O)CCC4(C)C3CCC12C (stereo unspecified),0.976
4,CCOCCn1c(N2CCCN(C)CC2)nc2ccccc21.O=C(O)C=CC(=O)O.O=C(O)C=CC(=O)O,1.11
5,NCC1OC(OC2C(N)CC(N)C(OC3OC(CO)C(O)C(N)C3O)C2O)C(O)C(O)C1O.O=S(=O)(O)O (stereo unspecified),0.935
6,CC(C)(C)NCC(O)COc1nsnc1N1CCOCC1.O=C(O)C=CC(=O)O (stereo unspecified),0.974
7,CCCc1nn(C)c2c(=O)[nH]c(-c3cc(S(=O)(=O)N4CCN(C)CC4)ccc3OCC)nc12.O=C(O)CC(O)(CC(=O)O)C(=O)O,0.963
8,C[N+](C)(CCOc1ccccc1)Cc1ccccc1.O=C([O-])c1cc2ccccc2cc1O,0.93
9,COc1cccc2c1C(=O)c1c(O)c3c(c(O)c1C2=O)CC(O)(C(=O)CO)CC3OC1CC(N)C(O)C(C)O1.Cl (stereo unspecified),1.02
10,CC12CCC3C(=CCc4cc(O)ccc43)C1CCC2=O (stereo unspecified),0.988
11,CCC1OC(=O)C(C)C(OC2CC(C)(OC)C(O)C(C)O2)C(C)C(OC2OC(C)CC(N(C)C)C2O)C(C)(O)CC(C)C(=O)C(C)C(O)C1(C)O.CCCCCCCCCCCCCCCCCC(=O)O (stereo unspecified),0.665
12,NCCCC(N)C(=O)O.NCCCC(N)C(=O)O.O=C(O)CCC(=O)C(=O)O,1.09
13,C=CC1CN2CCC1CC2C(O)c1ccnc2ccc(OC)cc12 (stereo unspecified),1.02
14,Cc1ccsc1C=CC1=NCCCN1C.O=C(O)CC(O)(CC(=O)O)C(=O)O,0.986
15,CN(C)C1C(O)=C(C(N)=O)C(=O)C2(O)C(O)=C3C(=O)c4c(O)cccc4C(C)(O)C3CC12.Cl (stereo unspecified),0.0522
16,CN1CCN(C2=Nc3ccccc3Oc3ccc(Cl)cc32)CC1.O=C(O)CCC(=O)O,1.08
17,C#CCCCCCCCCCCCC(O)CC(O)COC(C)=O.C=CCCCCCCCCCCCC(O)CC(O)COC(C)=O (stereo unspecified),1.03
18,CCN(CC)CCOCCOC(=O)C1(c2ccccc2)CCCC1.O=C(O)CC(O)(CC(=O)O)C(=O)O,1.08
19,CN(C)CCC(c1ccc(Cl)cc1)c1ccccn1.O=C(O)C=CC(=O)O (stereo unspecified),0.967
20,CCCCCCc1ccc(O)cc1O.Nc1c2ccccc2nc2ccccc12,0.591
21,Cl.N[C@H](Cc1ccccc1)C(=O)O,1

row,Structure (SMILES),relative growth
1,O=C(O)C(O)C(O)C(=O)O.OCc1cccnc1 (stereo unspecified),1.06
2,CNCC(O)C(O)C(O)C(O)CO.Cc1c(Nc2ncccc2C(=O)O)cccc1C(F)(F)F,1.04
3,CCCCCNC(=N)NN=Cc1c[nH]c2ccc(OC)cc12.O=C(O)C=CC(=O)O,0.879
4,CCN(CC)CCOCCOC(=O)C(CC)(CC)c1ccccc1.O=C(O)CC(O)(CC(=O)O)C(=O)O,1.1
5,CN1CCCN=C1C=Cc1cccs1.O=C(O)c1cc2ccccc2c(Cc2c(O)c(C(=O)O)cc3ccccc23)c1O,1.13
6,CCC1OC(=O)CC(O)C(C)C(OC2OC(C)C(OC3CC(C)(O)C(O)C(C)O3)C(N(C)C)C2O)C(CC=O)CC(C)C(=O)C=CC(C)=CC1COC1OC(C)C(O)C(OC)C1OC.O=C(O)C(O)C(O)C(=O)O (stereo unspecified),1.09
7,CC(=O)OC1CC2(C)C(CC(O)C3C4(C)CCC(O)C(C)C4CCC32C)C1=C(CCC=C(C)C)C(=O)O (stereo unspecified),1.12
8,NNC(=O)c1ccncc1.Nc1ccc(C(=O)O)c(O)c1,0.943
9,O=C(O)CCC(=O)O.O=C(OC1CN2CCC1CC2)N1CCc2ccccc2C1c1ccccc1 (stereo unspecified),1.02
10,CCC(=O)OC1C(OC2C(C)C(OC3CC(C)(OC)C(O)C(C)O3)C(C)C(=O)OC(CC)C(C)(O)C(O)C(C)C(=O)C(C)CC2(C)O)OC(C)CC1N(C)C.CCCCCCCCCCCCOS(=O)(=O)O (stereo unspecified),0.953
11,Oc1ccc(Cl)c2cccnc12,0.421
12,CN1CCc2nc(C(=O)NC3CC(C(=O)N(C)C)CCC3NC(=O)C(=O)Nc3ccc(Cl)cn3)sc2C1.Cc1ccc(S(=O)(=O)O)cc1.O (stereo unspecified),1.01
13,CC(=O)c1ccc2c(c1)N(CCCN1CCN(CCO)CC1)c1ccccc1S2.O=C(O)C=CC(=O)O,1.17
14,CC(=O)OCC(=O)C1(O)C(C)CC2C3CCC4=CC(=O)C=CC4(C)C3(F)C(O)CC21C (stereo unspecified),0.913
15,OCC(O)C(O)C(OC1OC(CO)C(O)C(O)C1O)C(O)CO (stereo unspecified),0.991
16,CC1CC2C3CCC4=CC(=O)C=CC4(C)C3(F)C(O)CC2(C)C1(O)C(=O)COP(=O)([O-])[O-].[Na+].[Na+] (stereo unspecified),1.1
17,CN1C(C)(C)CCCC1(C)C.O=C(O)C(O)C(O)C(=O)O,0.993
18,CN(C)CCN(Cc1ccccc1)c1ccccn1.O=C(O)CC(O)(CC(=O)O)C(=O)O,0.763
19,CCC(=C(c1ccccc1)c1ccc(OCCN(C)C)cc1)c1ccccc1.O=C(O)CC(O)(CC(=O)O)C(=O)O,0.642
